The values below come from PubChem BioAssay (NCI).

About 83,000 compounds went through this panel and 20% of them were active in at least one assay; those are over-represented in the sample as a whole.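 Percent growth is the endpoint: 0 to 100 indicates growth inhibition (40 means 60% inhibition), 0 means no net growth, and negative values indicate cell death.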 Values without a mark were called inactive. Activity calls are given as the source filed them.

In this assay the test system is OVCAR-4 ovarian. Description: NCI-60 one-dose screen, 48 h (100 = growth as untreated, 0 = no growth, -100 = all killed). Conditions: 10 µM unless noted. As for the experimental part: Growth inhibition of the OVCAR-4 human tumor cell line is measured as a screen for anti-cancer activity. Cells are grown in 96 well plates and exposed to the test compound for 48 hours. Compounds are tested at a single concentration, which is 10^-5 M for most compounds. The reported endpoint is percent growth (GI% or GIPRCNT), where numbers from 0 - 100% represent growth inhibition, and numbers from -100% - 0 represent cell death. For example, a value of 40 represents 60% growth inhibition. A value of 0 means no net growth occurred over the course of the experiment. A value of -40 indicates 40% of cells at the beginning of the experiment died by the end of the experiment. A value of -100 means all cells are dead at the end of the experiment.
NCI-60 Human Tumor Cell Lines Screen was performed using the standard one-dose NCI protocol, which is described in more detail at https://dtp.cancer.gov/discovery_development/nci-60/default.htm.
Compounds with GIPRCNT values below 10 were considered active. Activity score was based on GIPRCNT using the following formula: […]
Score is 0 for GIPRCNT values of 100 or above, 50 for GIPRCNT values of 0, and 100 for GIPRCNT values of -100.
As for `OCCCCCNC1CCCCC1`, the growth was 103%. With `O=C(c1ccccc1O)c1[nH]c(Cl)c(Cl)c1-n1c(C(=O)c2ccccc2O)cc(Cl)c1Cl` the figure was 14.5%.

`C[n+]1c(/C=C/c2ccc(N(CCCl)CCCl)cc2)sc2ccccc21`: the growth is 72.9%. As for `COc1cccc2c1c(C(=O)C(=O)Nc1cc(C)no1)cn2Cc1ccc(F)cc1`, the growth is 90.9%.

As to `O=C(O)c1ccc([S-])cc1.[Au+].c1ccc(CN2[CH-]N(Cc3ccccc3)C(c3ccccc3)=C2c2ccccc2)cc1`, the growth was 38.1%.

On to `Cc1cccc(N2CCN(C(C)C#N)CC2)c1` (stereo not given), for which the growth was 114%. As to `Cc1ccc2c(C(C[N+](=O)[O-])c3cccs3)c(-c3ccccc3)[nH]c2c1` (stereo not given), the growth is 38%. With `C=C1[C@@H](C)[C@H]2[C@H](Cc3ccccc3)NC(=O)[C@]23[C@@H](O)/C=C/[C@@](C)(O)C(=O)[C@@H](C)C/C=C/[C@H]3[C@@H]1O`, the growth was 53.7%. Regarding `CC12CCC3C(CCC4Cc5[nH]c6ccccc6c5CC43C)C1CCC2O` (stereo not given), the growth was 51.8%.

Regarding `O=C(O)C(Cl)(Cl)C(F)(F)F`, the growth was 104%. As for `C=CC[Se]C(=O)c1ccccc1OC(C)=O`, the figure is -36% (active); as for `CCCCCCCOC(C(=O)OCCN(CC)CC)(c1ccccc1)c1ccccc1`, 81.6%. With `COC(=O)[C@@]1(O)C[C@H]2O[C@]1(C)n1c3ccccc3c3c4c(c5c6ccccc6n2c5c31)C(=O)NC4` the figure was -51% (active); with `Clc1cccc(NCOOC2(OOCNc3cccc(Cl)c3)CCCCC2)c1`, 107%. As for `NC(=O)CNc1ccc([As]=[As]c2ccc(NCC(N)=O)cc2)cc1` (stereo not given), the figure is 60.6%; as for `COc1cc([C@@H]2c3cc4c(cc3[C@H](OC(C)=O)[C@H]3COC(=O)[C@H]23)OCO4)cc(OC)c1OC`, 41.3%. Turning to `Clc1ccc(COC(Cn2ccnc2)c2ccc(Cl)cc2Cl)cc1` (stereo not given), the growth is 54%. `COc1ccc(Nc2ccnc3cc(Cl)ccc23)cc1CN(CCCl)CCCl`: the growth is -15.3% (active). For the compound `CC(=O)O[C@H](C[C@H](C(C)C)N(C)C(=O)[C@@H](NC(=O)[C@H]1CCCCN1C)C(C)C)c1cccc(C(=O)N[C@@H](Cc2ccccc2)C[C@H](C)C(=O)O)n1`, the growth was 41.9%. Turning to `COC(=O)CC[C@H](Cc1ccccc1)NC(=O)c1csc([C@@H](C[C@H](C(C)C)N(C)C(=O)[C@@H](NC(=O)[C@H]2CCCCN2C)C(C)C)OC(C)=O)n1`, the growth is 52.3%.

For the compound `COc1ccc(/C=C\c2cc(OC)c(OC)c(OC)c2)c(NS(=O)(=O)c2ccc(C)cc2)c1O`, the growth was 31.5%. For `CCCCN(CCCC)P(=O)(Oc1ccccc1)Oc1ccccc1`, the growth was 51.5%. As for `COC(=O)[C@@H](C)C[C@H](Cc1ccccc1)NC(=O)c1nc([C@@H](C[C@H](C(C)C)N(C)C(=O)[C@@H](NC(=O)[C@H]2C[C@H](O)CCN2C)C(C)C)OC(C)=O)sc1C(C)C`, the growth was 35.6%. Turning to `CC1(C)C(C(=O)c2cn(CCCCF)c3ccccc23)C1(C)C`, the growth is 107%.

For the compound `CC[C@H](NC(=O)[C@H]1CCCCN1C)C(=O)N(C)[C@H](C[C@@H](OC(C)=O)c1nc(C(=O)N[C@@H](Cc2ccccc2)C[C@H](C)C(=O)O)cs1)C(C)C`, the growth was 43.5%. Consider `CC[C@H](C)[C@H](NC(=O)C12C3C4C1C1C2C3C41NC)C(=O)N(C)[C@H](C[C@@H](OC(C)=O)c1nc(C(=O)N[C@@H](Cc2ccccc2)C[C@H](C)C(=O)OC)cs1)C(C)C` (stereo not given in full), for which the growth is 45.5%.

On to `CCCCCCCC[n+]1ccc2ccccc2c1`, for which the growth was 46.4%.

In the case of `CC1=C(CCCNS(C)(=O)=O)C2=C(C)C3(CC3)[C@@](C)(O)C(=O)C2=C1`, the growth was -12.1% (active). `COC(=O)[C@@H](C[C@H](Cc1ccccc1)NC(=O)c1csc([C@@H](C[C@H](C(C)C)N(C)C(=O)[C@@H](NC(=O)[C@H]2CCCCN2C)C(C)C)OC(C)=O)n1)NC(=O)OCc1ccccc1`: the growth is 46.2% [9.5 µM]. As for `N#C[S-].[Au+].c1ccc(CN2[CH-]N(Cc3ccccc3)C(c3ccccc3)=C2c2ccccc2)cc1`, the growth is 19.4%. As for `COC(=O)[C@@H](C)C[C@H](Cc1ccccc1)NC(=O)c1csc([C@@H](C[C@H](C(C)C)N(C)C(=O)[C@@H](NC(=O)[C@H]2CCCCN2C)c2ccc(F)cc2)OC(C)=O)n1`, the figure is 48.4%; as for `CC1(C)N=C(N)N=C(N)N1c1ccc(OCCCNC(=O)Nc2ccc(S(=O)(=O)F)cc2)c(Cl)c1`, 54.3%; as for `CS(=O)(=O)CCN1CC2CCCC(C2)C1`, 102%. Regarding `COC(=O)[C@@H](C)C[C@H](Cc1ccccc1)NC(=O)c1nc([C@@H](C[C@H](C(C)C)N(C)C(=O)[C@@H](NC(=O)[C@H]2CC(=O)CCN2C)C(C)C)OC(C)=O)sc1C(C)C`, the growth was 45.8%. For `CCCCCCCCOC(=O)CCN1CC1`, the growth is 115%.

In the case of `Cc1cc(C)c(CBr)c(C)c1`, the growth is 127%. `O=C1NC(=O)C(=Cc2cn(C(=O)c3ccccc3)c3ccccc23)C(=O)N1`: the growth was 92.1%. For the compound `CC12CC=CCC1CCC1C2CCC2(C)C(c3ccc(=O)oc3)CCC12O` (stereo not given), the growth was -48.1% (active). With `[Au+].[N-]=C=O.c1ccc(CN2[CH-]N(Cc3ccccc3)C(c3ccccc3)=C2c2ccccc2)cc1`, the growth was 79.7%. For the compound `COC(=O)CCC1=C(C)c2cc3[n-]c(cc4nc(cc5[n-]c(cc1n2)c(CCC(=O)OC)c5C)C=C4C)cc3C.[Cd+2]`, the growth was 37.7%.
